Measured values reported in PubChem BioAssay.
Active and inactive are the calls of the source.

What was measured:
[1] = test system: PRMT1 (protein arginine N-methyltransferase 1); assay: small molecules binding arginine methyltransferase PRMT1 – biochemical, small-molecule microarray, 635 nm fluorescence, primary screen (AID 1088); settings: higher = more signal;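 also: binding of Prmt1 protein to compounds spotted on small-molecule microarray slides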
[2] = growth effects on S. cerevisiae YJM789 – YJM789 clinical isolate, OD600, 24 h, basal, primary screen (AID 1089); settings: higher = more signal, called active from +8 up or from −8 down;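 also: growth of clinical yeast isolate S. cerevisiae YJM 789 seeded 1000 cells per well; test concentration not given here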
[3] = S. pombe growth modifiers, basal conditions – strain 972, OD600, 24 h, no modulator, primary screen (AID 1090);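 also: basal condition with compound alone and no growth modifier present; test concentration not given here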; settings: S. pombe 972 growth, higher = more signal, called active from +8 up or from −8 down
[4] = budding yeast growth modifiers under rapamycin – strain BY4716, OD600, 96 h, primary screen (AID 1091); also: test concentration not given here; settings: S. cerevisiae BY4716 + rapamycin, higher = more signal, called active from +8 up or from −8 down
[5] = biological target: Torsin-1A-interacting protein 2 (Homo sapiens) (UniProt Q8NFQ8); assay: small molecules binding lysate-expressed LULL1 – cell lysate, human LULL1 lysate, 635/667 nm fluorescence, primary screen (AID 1092); settings: small-molecule microarray, hLULL1 lysate binding, 635 nm fluorescence; higher = more signal;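 also: probe is lysate of COS7 cells overexpressing human LULL1; score merges per-feature 667 nm fluorescence with signal-to-noise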
Sequence of Torsin-1A-interacting protein 2 (Homo sapiens) (Q8NFQ8 whole entry, looked up): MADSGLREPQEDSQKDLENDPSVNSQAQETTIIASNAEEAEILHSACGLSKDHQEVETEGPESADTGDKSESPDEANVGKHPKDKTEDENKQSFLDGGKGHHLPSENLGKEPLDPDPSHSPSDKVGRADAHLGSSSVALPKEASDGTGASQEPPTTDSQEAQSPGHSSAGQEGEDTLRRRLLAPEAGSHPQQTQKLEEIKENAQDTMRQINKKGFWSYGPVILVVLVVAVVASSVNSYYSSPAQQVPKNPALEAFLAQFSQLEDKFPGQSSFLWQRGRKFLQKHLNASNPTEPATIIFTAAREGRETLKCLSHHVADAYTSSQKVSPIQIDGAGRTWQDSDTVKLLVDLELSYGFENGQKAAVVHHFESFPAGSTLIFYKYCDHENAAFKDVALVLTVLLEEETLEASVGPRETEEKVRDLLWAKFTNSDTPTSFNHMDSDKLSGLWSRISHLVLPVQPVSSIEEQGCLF

[6] = optical density change of DRC41 E. coli – strain DRC41, OD650, 24 h, E. coli filamentation project, primary screen (AID 1093);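 also: MC1000 strain lacking acrAB efflux and sulA so SOS filamentation is blocked; test concentration not given here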; settings: E. coli DRC41 growth, higher = more signal, called active from +8 up or from −8 down
[7] = probe aLefty2 binding to arrayed compounds – biochemical, biotinylated probe, 635/667 nm fluorescence, primary screen (AID 1094); settings: small-molecule microarray, higher = more signal;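 also: score merges spot fluorescence near 667 nm with spot signal-to-noise ratio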
[8] = test system: Noggin (protein binding on small-molecule microarray); assay: small molecules binding Noggin protein – biochemical, 635/667 nm fluorescence, primary screen (AID 1095); settings: 635 nm fluorescence, higher = more signal;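 also: score merges 667 nm feature fluorescence with signal to noise over triplicate slides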
[9] = biological target: Neurogenic locus notch homolog protein 3 (Homo sapiens) (UniProt Q9UM47); assay: small molecules binding NOTCH3 protein – biochemical, 635/667 nm fluorescence, primary screen (AID 1096); settings: small-molecule microarray, 635 nm fluorescence, higher = more signal
Sequence of Neurogenic locus notch homolog protein 3 (Homo sapiens) (Q9UM47 whole entry, looked up): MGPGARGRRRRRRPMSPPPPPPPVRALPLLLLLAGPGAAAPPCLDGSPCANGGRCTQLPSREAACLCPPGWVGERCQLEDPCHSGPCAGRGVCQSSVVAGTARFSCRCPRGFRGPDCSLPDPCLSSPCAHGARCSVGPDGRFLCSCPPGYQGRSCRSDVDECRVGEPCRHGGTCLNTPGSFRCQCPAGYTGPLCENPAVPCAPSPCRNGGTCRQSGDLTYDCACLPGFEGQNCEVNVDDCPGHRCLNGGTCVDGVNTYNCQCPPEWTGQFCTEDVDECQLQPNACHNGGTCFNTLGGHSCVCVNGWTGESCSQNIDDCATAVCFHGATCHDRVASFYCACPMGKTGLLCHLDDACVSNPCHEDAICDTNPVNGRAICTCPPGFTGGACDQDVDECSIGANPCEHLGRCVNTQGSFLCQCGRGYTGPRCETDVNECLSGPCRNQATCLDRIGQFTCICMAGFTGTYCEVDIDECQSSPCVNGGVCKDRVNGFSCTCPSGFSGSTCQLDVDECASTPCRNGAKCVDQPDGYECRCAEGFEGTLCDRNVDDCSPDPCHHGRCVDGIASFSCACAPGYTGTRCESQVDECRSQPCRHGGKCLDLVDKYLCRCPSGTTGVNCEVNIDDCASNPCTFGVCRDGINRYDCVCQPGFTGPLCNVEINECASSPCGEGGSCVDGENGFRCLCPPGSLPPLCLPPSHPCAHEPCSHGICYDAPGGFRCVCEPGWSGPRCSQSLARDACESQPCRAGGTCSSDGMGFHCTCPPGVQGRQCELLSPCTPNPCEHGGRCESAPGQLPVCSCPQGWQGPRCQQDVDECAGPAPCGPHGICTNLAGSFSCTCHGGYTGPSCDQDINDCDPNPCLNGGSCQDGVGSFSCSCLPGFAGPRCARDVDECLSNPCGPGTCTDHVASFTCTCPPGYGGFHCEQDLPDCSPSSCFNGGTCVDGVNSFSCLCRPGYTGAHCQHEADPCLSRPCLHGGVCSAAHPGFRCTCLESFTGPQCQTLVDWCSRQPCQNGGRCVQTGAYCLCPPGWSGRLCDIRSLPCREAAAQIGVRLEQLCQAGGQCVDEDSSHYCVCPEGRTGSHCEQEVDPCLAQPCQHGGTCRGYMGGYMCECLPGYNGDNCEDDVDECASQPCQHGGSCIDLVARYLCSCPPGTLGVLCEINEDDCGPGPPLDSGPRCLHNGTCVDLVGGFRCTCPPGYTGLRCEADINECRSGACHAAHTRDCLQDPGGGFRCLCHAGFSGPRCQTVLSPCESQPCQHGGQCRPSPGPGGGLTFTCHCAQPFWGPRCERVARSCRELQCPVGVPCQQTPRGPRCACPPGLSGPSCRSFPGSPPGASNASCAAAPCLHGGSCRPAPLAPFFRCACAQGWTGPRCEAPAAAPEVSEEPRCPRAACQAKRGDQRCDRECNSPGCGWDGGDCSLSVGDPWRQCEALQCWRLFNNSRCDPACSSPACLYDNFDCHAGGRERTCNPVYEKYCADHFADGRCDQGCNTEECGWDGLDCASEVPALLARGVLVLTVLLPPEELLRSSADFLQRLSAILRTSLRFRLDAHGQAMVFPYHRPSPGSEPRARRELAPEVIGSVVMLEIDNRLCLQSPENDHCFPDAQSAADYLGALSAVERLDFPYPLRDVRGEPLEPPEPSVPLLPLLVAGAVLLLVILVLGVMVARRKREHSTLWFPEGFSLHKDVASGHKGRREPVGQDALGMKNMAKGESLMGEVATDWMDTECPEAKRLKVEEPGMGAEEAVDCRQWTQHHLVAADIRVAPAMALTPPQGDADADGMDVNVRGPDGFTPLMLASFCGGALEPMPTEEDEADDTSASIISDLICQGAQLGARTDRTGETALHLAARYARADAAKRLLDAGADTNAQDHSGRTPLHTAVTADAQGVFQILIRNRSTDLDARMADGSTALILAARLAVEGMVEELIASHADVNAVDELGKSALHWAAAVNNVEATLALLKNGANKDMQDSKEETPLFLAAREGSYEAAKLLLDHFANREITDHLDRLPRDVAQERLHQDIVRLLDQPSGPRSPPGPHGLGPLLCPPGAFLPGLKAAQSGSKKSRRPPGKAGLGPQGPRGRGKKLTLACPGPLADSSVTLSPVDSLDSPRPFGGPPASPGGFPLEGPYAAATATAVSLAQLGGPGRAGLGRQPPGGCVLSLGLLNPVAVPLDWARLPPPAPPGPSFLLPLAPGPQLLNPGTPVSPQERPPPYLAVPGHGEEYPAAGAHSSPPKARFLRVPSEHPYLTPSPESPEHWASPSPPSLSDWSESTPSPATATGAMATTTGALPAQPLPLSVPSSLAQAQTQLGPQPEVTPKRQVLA

[10] = probe aEGFR binding to arrayed compounds – biochemical, biotinylated probe, 635/667 nm fluorescence, primary screen (AID 1097); settings: small-molecule microarray, higher = more signal;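 also: probe is a biotinylated anti-EGFR antibody binding compounds printed on slides; score combines fluorescence near 667 nm and signal to noise of each spot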

SMILES | composite z-score [1] | z-score [2] | z-score [3] | z-score [4] | composite z-score [5] | z-score [6] | composite z-score [7] | composite z-score [8] | composite z-score [9] | composite z-score [10]
CN1C(=O)C2C=CC(C(O)c3ccccc3)N(N3CCCCC3)C2C1=O (stereo not given) | 0.664 | 0.201 (inactive) | 0.24 (inactive) | 0.404 (inactive) | 3.52 | -2.05 (inactive) | 0.0215 | 0.145 | 0.646 | 0.0713
CCCNC(=O)[C@@H]1c2ccccc2C(=O)N(Cc2ccccc2OC)[C@H]1c1ccc(CO)cc1 | 0.286 | 0.105 (inactive) | -0.19 (inactive) | 0.353 (inactive) | 3.06 | 0.387 (inactive) | -0.139 | 0.986 | 1.11 | -0.142
CN(C)C(=O)[C@]1(Cc2ccccc2)N=C(c2ccc(OCCCO)cc2)O[C@@H]1c1ccccc1N=[N+]=[N-] | 1.56 | -0.305 (inactive) | -0.655 (inactive) | 1.06 (inactive) | 2.84 | 0.841 (inactive) | 0.141 | 1.35 | 1.12 | 0.438
COCCCNC(=O)[C@@H]1c2ccccc2C(=O)N(Cc2ccccc2OC)[C@H]1c1ccc(CO)cc1 | -0.244 | 0.118 (inactive) | -0.757 (inactive) | -0.921 (inactive) | 2.56 | -0.0935 (inactive) | -0.157 | 1.68 | 0.876 | -0.115
[N-]=[N+]=Nc1ccccc1C[C@@]1(C(=O)N2CCCCC2)N=C(c2ccc(OCCCO)cc2)O[C@@H]1c1ccccc1N=[N+]=[N-] | 0.919 | -1.16 (inactive) | 0.123 (inactive) | 1.18 (inactive) | 2.45 | 0.799 (inactive) | 0.605 | 0.169 | 0.884 | 0.29
C=CC1c2cc(O)c(OC)cc2CCN1Cc1cccc(OC(F)(F)F)c1 (stereo not given) | 1.22 | -26 (active) | -20.2 (active) | -3.13 (inactive) | 3.88 | 0.148 (inactive) | -0.129 | -0.0799 | -0.344 | -0.125
CCC(CC)C(O)C1C=CC2C(=O)N(c3ccccc3)C(=O)C2N1Nc1ccccc1 (stereo not given) | 1.49 | 0.296 (inactive) | -0.914 (inactive) | 0.204 (inactive) | 3.53 | 0.272 (inactive) | 0.503 | 0.403 | 1.07 | 0.228
Cc1ccc(S(=O)(=O)N2C[C@@H](C(=O)O)[C@H](Sc3ccccc3)C[C@H]2c2ccccc2)cc1 | 1.55 | -0.552 (inactive) | 0.972 (inactive) | -0.727 (inactive) | 3.41 | -0.385 (inactive) | 0.237 | 0.228 | 0.988 | 0.0478
COC(=O)c1c(CC[C@@H](CO)NC(=O)N[C@H](Cc2ccccc2)Cn2cc(-c3ccccn3)nn2)oc(C(C)=O)c1C(=O)OC | 0.73 | -0.413 (inactive) | 0.0254 (inactive) | -0.398 (inactive) | 1.68 | -0.419 (inactive) | -0.207 | -0.151 | 0.0619 | -0.096
COc1ccc([C@H]2C[C@H]3C(Br)=C[C@@]2(CO)C(=O)[C@]32CO2)cc1 | -0.855 | -0.658 (inactive) | -3.35 (inactive) | 0.241 (inactive) | -0.274 | -0.687 (inactive) | 0.0395 | -0.472 | -0.534 | -0.0799
NC(=O)N1C(=O)C2C(C1=O)C1C=C(CCCO)C2C(C2CC2)N1Cc1cc2c(cc1Br)OCO2 (stereo not given) | -0.918 | -1.07 (inactive) | -0.435 (inactive) | -1.22 (inactive) | 1.36 | -0.331 (inactive) | -0.0778 | -0.0543 | 0.325 | -0.13
CCCC(=O)N(CCc1c[nH]c2ccccc12)[C@@H]1CC(C(=O)NCCO)=C[C@H](Oc2c(I)cc(CO)cc2OC)[C@H]1O | 0.234 | 0.5 (inactive) | -0.713 (inactive) | -0.241 (inactive) | 1.42 | 1.55 (inactive) | -0.157 | 0.259 | -0.0693 | -0.0708
O=C1C2C=CC(C(O)COCc3ccccc3)N(Nc3ccc([N+](=O)[O-])cc3)C2C(=O)N1c1ccccc1 (stereo not given) | 1.46 | -0.464 (inactive) | 1.12 (inactive) | 2.16 (inactive) | 2.83 | 0.547 (inactive) | 0.168 | 0.661 | 1.09 | -0.0072
CC(C)OC(=O)C=C1C[C@@H](c2cccc(Cl)c2)O[C@@H](c2cccc(Cl)c2)O1 | -0.341 | -0.338 (inactive) | -5.58 (inactive) | -0.764 (inactive) | 1.99 | -0.391 (inactive) | -0.0009 | -0.225 | -0.735 | -0.13
[N-]=[N+]=Nc1ccccc1C[C@]1(C(=O)N2CCCCC2)COC(c2ccc(OCCCO)cc2)=N1 | 1.54 | 1.73 (inactive) | -1.72 (inactive) | 32.7 (active) | 3.18 | 1.75 (inactive) | -0.0631 | 0.753 | 1.08 | -0.0828
CCCCN1CC=CC23O[C@@H]4C=CCCOC(=O)C4[C@H]2C(=O)N(CCCCCO)[C@@H]3C1=O (stereo not given in full) | -0.726 | -0.494 (inactive) | 0.0411 (inactive) | 0.025 (inactive) | 0.905 | -0.0111 (inactive) | -0.168 | -0.548 | -0.73 | -0.0987
C=C(CCCC)C(=O)CC[C@@H](OC(C)=O)c1ccc(CO)o1 | 1.54 | -4.06 (inactive) | -15.4 (active) | -2.36 (inactive) | -0.0891 | 0.246 (inactive) | -0.241 | 1.52 | 0.582 | -0.162
O=C1N(CCS(=O)(=O)c2ccccc2)c2ccccc2[C@@H]2OC(c3ccc(OCCCO)cc3)=N[C@]12Cc1ccccc1 | 1.56 | -2.18 (inactive) | -2.2 (inactive) | 3.02 (inactive) | 2.45 | 0.736 (inactive) | -0.0248 | 1.59 | 1.12 | -0.0435
CC(=O)n1cc(C(O)C2C=CC3C(=O)NC(=O)C3N2Nc2ccccn2)c2ccccc21 (stereo not given) | 0.553 | 0.505 (inactive) | 0.777 (inactive) | 0.171 (inactive) | 0.134 | -0.965 (inactive) | -0.0594 | 0.187 | 0.375 | -0.0084
O=C1C2C=CC(C(O)c3ccc(F)cc3)N(Nc3ccc([N+](=O)[O-])cc3)C2C(=O)N1c1ccccc1 (stereo not given) | 1.35 | 0.099 (inactive) | 1.75 (inactive) | 1.96 (inactive) | 3.27 | -0.848 (inactive) | 0.187 | 0.257 | 1.1 | -0.0435
O=C1NC(=O)C2C1C=CC(C(O)c1ccc(I)cc1)N2Nc1ccccn1 (stereo not given) | 0.321 | -0.353 (inactive) | 0.426 (inactive) | 0.17 (inactive) | 2.56 | -0.956 (inactive) | -0.0328 | 0.143 | 0.15 | -0.0947
CC(C)CN1C(=O)[C@@]2(c3ccc([N+](=O)[O-])cc3)CC(=O)N(C3CCCCC3)[C@@H]2c2ccc(CO)cc21 | -1.13 | 0.0926 (inactive) | 0.612 (inactive) | -1.78 (inactive) | -0.709 | 0.733 (inactive) | -0.113 | -1.13 | -0.626 | -0.261
CCCCCN1CC=CC23O[C@@H]4C=CCOC(=O)[C@@H]4[C@H]2C(=O)N(C(C)CO)[C@@H]3C1=O (stereo not given in full) | -0.508 | -0.076 (inactive) | -0.226 (inactive) | 0.0795 (inactive) | -0.952 | 0.266 (inactive) | -0.174 | -1 | -0.553 | -0.296
O=C(NC1CC1)[C@@H]1c2ccccc2C(=O)N(Cc2cc(F)cc(C(F)(F)F)c2)[C@H]1c1ccc(CO)cc1 | 1.35 | -1.02 (inactive) | -1.15 (inactive) | -0.926 (inactive) | 2.85 | -0.213 (inactive) | 0.0351 | 0.235 | -0.418 | -0.177
COc1cc2c(cc1OC)CN(C(=O)[C@H]1[C@@H]3C(=O)O[C@@H](c4ccccc4)[C@@H](c4ccccc4)N3[C@@H](c3ccccc3OCCO)[C@]13C(=O)Nc1ccc(C#CCCO)cc13)CC2 | 1.52 | 2.11 (inactive) | -0.0834 (inactive) | 3.66 (inactive) | 1.61 | -0.302 (inactive) | -0.0499 | 1.71 | 1.02 | -0.0531
CCCCC(=C=CC[C@@H](O)c1ccc(CO)o1)CCO | 0.954 | 1.46 (inactive) | -0.614 (inactive) | 0.297 (inactive) | 0.418 | 0.572 (inactive) | -0.13 | 0.436 | 0.0341 | -0.071
COc1ccc(-c2cc3c(c(Cc4ccccc4)n2)[Si](C(C)C)(C(C)C)OC3)cn1 | -0.738 | 1.64 (inactive) | -0.27 (inactive) | 1.41 (inactive) | -0.655 | -1.41 (inactive) | -0.115 | -0.154 | -0.459 | -0.16
C=C(C(=O)CC[C@H](OC(C)=O)c1ccccc1OCCO)C(C)C | 0.316 | -25 (active) | -20.2 (active) | -4.35 (inactive) | -0.808 | 0.43 (inactive) | -0.232 | 0.657 | 0.0937 | -0.188
COCCCNC(=O)[C@@]1(CCS(=O)(=O)c2ccccc2)N=C(c2ccc(OCCCO)cc2)O[C@H]1c1ccccc1N=[N+]=[N-] | 1.53 | -1.2 (inactive) | 0.431 (inactive) | 1.36 (inactive) | 3.47 | 0.299 (inactive) | 0.155 | 0.908 | 1.07 | 0.0135
